Assay results reported in the supplement of paper PMC10849652.
About 8,800 targets were measured; listed, in parts, are those with a hit and a random draw of the rest. About 0.5% of all pairs of compound and target were hits.

Legend:
Assay in all cases: log2 fold change, soluble protein after heating vs DMSO (PISA); higher = thermal stabilisation; K562 lysate, 10 uM; active = over 0.2 and 3.5 SD of the protein, either way, in both replicates (recomputed)
[1] = compound: C#Cc1cccc(Nc2ncnc3cc(OCCOC)c(OCCOC)cc23)c1 [erlotinib]
Outline: (§1)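 Values give the log-two fold change in thermal stability against solvent controls, from duplicates. Crude K562 extract at 1 mg/mL protein, made by dounce homogenisation in PBS pH 7.4 with 1 mM MgCl2, was treated with 10 μM compound for 30 min. After 3 min heating across 48°C-58°C, aliquots were pooled, adjusted to 0.5% NP-40 at 4°C and centrifuged at 21,000xg for 90 min. The supernatant was measured by TMTpro 16plex LC-MS/MS with channel sums equalised.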

[2] = compound: C/C(=N\NC(=O)C1=CC(=CC=C1)S(=O)(=O)N2CCOCC2)/C3=C(C=CC(=C3)Cl)O
Outline: as §1

[3] = compound: C1=CC(=CC=C1C2=NC3=C(N2)C=C(C=C3)C(=O)N)OC4=CC=C(C=C4)Cl
Outline: as §1

[4] = compound: C1=CC2=C(C=CC(=C2)/C=C\3/C(=O)NC(=NCC4=CC=CS4)S3)N=C1
Outline: as §1

[5] = compound: C1=CC2=NC=CN=C2C=C1/C=C/3\C(=O)NC(=O)S3
Outline: as §1

[6] = compound: C1=CC=C(C=C1)C2=NC(=C(N2)C3=CC=NC=C3)C4=CC(=C(C=C4)Cl)O
Outline: as §1

[7] = compound: C1=CC=C2C(=C1)C3=NNC4=CC=CC(=C43)C2=O
Outline: as §1

[8] = compound: C1CCN(C1)C(=O)NC2=CC=CC(=C2)NC3=NC=C(C(=N3)NCCC4=CN=CN4)Br
Outline: as §1

[9] = compound: C1CN(CCC1(CC2=CC=C(C=C2)Cl)N)C3=NC=NC4=C3C=CN4
Outline: as §1

[10] = compound: C1COCCN1CCN2C3=CC=CC=C3N=C2NC(=O)C4=CC(=CC=C4)[N+](=O)[O-] [IRAK-1-4 Inhibitor I]
Outline: as §1

[11] = compound: C=CC(=O)N1CCC[C@@H](n2nc(-c3ccc(Oc4ccccc4)cc3)c3c(N)ncnc32)C1 [ibrutinib]
Outline: as §1

[12] = compound: CC(=O)c1cnc2ccc(-c3cc(Cl)c(O)c(Cl)c3)nc2c1N[C@H]1CC[C@H](CN(C)C)CC1
Outline: as §1

[13] = compound: CC(C)(C)Cn1c(N)nc2ccc(-c3[nH]c(C(C)(C)C)nc3-c3ccc(F)cc3)nc21 [ralimetinib]
Outline: as §1

[14] = compound: CC(C)(O)CC(=O)NCCn1ccc2ncnc(Nc3ccc(Oc4cccc(C(F)(F)F)c4)c(Cl)c3)c21
Outline: as §1

[15] = compound: CC(C)C1=C2N=C(C=C(N2N=C1)NCC3=CC=CC=C3)NCCCCCCN
Outline: as §1

[16] = compound: CC1=C(C(CC(=O)N1)C2=CC=C(C=C2)C(F)(F)F)C(=O)NC3=C(C=C4C(=C3)C=NN4)F
Outline: as §1

[17] = compound: CC1=C(C2=C(C=C1)C(=O)C3=CC=CC=C3N2CCCN)C
Outline: as §1

[18] = compound: CC1=C(C=C(C=C1)NC(=O)C2=CC(=CC=C2)C(C)(C)C#N)NC3=CC4=C(C=C3)N=CN(C4=O)C
Outline: as §1

[19] = compound: CC1=C(C=C(C=C1)NC(=O)C2=CC(=CC=C2)N(C)C)NC(=O)C3=CC=C(C=C3)O
Outline: as §1

[20] = compound: CC1=CC=C(C=C1)SC2=C3C=C(SC3=CN=C2)C(=O)N
Outline: as §1

Measured: log2 fold change

COASY isoform 2 (UniProt Q13057)
inactive: [1] 0.006 | [2] -0.049 | [3] -0.044 | [4] -0.007 | [5] 0.022 | [6] -0.018 | [7] -0.05 | [8] -0.019 | [9] 0.024 | [10] -0.019 | [11] 0.024 | [12] -0.015 | [13] 0.103 | [14] 0.002 | [15] -0.003 | [16] 0.013 | [17] -0.001 | [18] -0.013 | [19] 0.037 | [20] 0.014

DNAAF5 (UniProt Q86Y56)
inactive: [1] -0.008 | [2] 0.041 | [3] -0.062 | [4] -0.057 | [5] 0.021 | [6] -0.016 | [7] -0.08 | [8] -0.003 | [9] 0.007 | [10] -0.039 | [11] -0.043 | [12] 0.032 | [13] 0.074 | [14] -0.049 | [15] -0.043 | [16] -0.002 | [17] -0.005 | [18] -0.035 | [19] 0.047 | [20] 0.061

DCUN1D4 isoform 3 (UniProt Q92564)
Sequence of UniProt Q92564 (Q92564 whole entry, looked up): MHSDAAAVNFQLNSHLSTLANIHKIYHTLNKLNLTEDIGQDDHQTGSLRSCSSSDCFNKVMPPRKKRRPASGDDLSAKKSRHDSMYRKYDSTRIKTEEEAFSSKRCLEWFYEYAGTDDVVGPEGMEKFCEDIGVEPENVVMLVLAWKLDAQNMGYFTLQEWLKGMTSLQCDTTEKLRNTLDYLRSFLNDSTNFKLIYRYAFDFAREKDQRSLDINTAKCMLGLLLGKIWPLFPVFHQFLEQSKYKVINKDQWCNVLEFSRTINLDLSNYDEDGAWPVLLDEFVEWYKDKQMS
inactive: [1] -0.025 | [2] -0.118 | [3] 0.068 | [4] -0.127 | [5] -0.063 | [6] -0.026 | [7] -0.053 | [8] -0.09 | [9] -0.113 | [10] 0.005 | [11] 0.064 | [12] 0.078 | [13] -0.033 | [14] -0.057 | [15] 0.018 | [16] -0.009 | [17] -0.078 | [18] -0.027 | [19] 0.029 | [20] -0.059

CORO7 isoform 3 (UniProt P57737)
inactive: [1] 0.035 | [2] -0.009 | [3] -0.079 | [4] 0.013 | [5] 0 | [6] 0.016 | [7] -0.016 | [8] 0.009 | [9] 0.026 | [10] -0.04 | [11] -0.01 | [12] 0.002 | [13] 0.016 | [14] 0.031 | [15] 0.009 | [16] -0.013 | [17] -0.006 | [18] -0.006 | [19] 0.02 | [20] 0.005

DCP1A (UniProt Q9NPI6)
Sequence of UniProt Q9NPI6 (Q9NPI6 whole entry, looked up): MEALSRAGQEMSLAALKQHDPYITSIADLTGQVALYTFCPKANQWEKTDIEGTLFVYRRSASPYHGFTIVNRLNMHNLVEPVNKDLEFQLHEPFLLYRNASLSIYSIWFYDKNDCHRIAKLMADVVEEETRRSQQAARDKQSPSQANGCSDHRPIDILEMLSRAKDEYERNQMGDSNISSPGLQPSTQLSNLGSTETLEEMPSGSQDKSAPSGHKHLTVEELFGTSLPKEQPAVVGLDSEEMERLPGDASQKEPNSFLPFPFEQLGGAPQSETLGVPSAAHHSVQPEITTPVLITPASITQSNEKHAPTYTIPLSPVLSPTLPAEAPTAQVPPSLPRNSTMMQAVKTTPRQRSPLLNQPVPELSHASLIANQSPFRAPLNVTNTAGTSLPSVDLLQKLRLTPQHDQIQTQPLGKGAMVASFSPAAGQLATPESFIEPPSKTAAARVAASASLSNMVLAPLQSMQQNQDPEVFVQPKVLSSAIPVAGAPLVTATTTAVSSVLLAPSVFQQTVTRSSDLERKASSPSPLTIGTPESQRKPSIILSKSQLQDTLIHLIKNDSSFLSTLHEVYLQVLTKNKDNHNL
inactive: [1] 0.038 | [2] 0.025 | [3] 0.03 | [4] 0.004 | [5] -0.03 | [6] 0.014 | [7] -0.033 | [8] 0.013 | [9] 0.012 | [10] -0.045 | [11] 0 | [12] -0.016 | [13] 0.004 | [14] -0.042 | [15] 0.025 | [16] 0.013 | [17] -0.02 | [18] 0.046 | [19] 0.011 | [20] 0

CPT1A (UniProt P50416)
inactive: [1] -0.029 | [2] -0.034 | [3] 0.01 | [4] -0.001 | [5] -0.05 | [6] 0.002 | [7] 0.011 | [8] -0.036 | [9] 0.024 | [10] -0.008 | [11] 0.042 | [12] -0.021 | [13] -0.016 | [14] 0.008 | [15] -0.026 | [16] -0.009 | [17] -0.041 | [18] -0.05 | [19] -0.008 | [20] 0.017

DGCR8 (UniProt Q8WYQ5)
inactive: [1] 0.045 | [2] -0.026 | [3] 0.019 | [4] 0.023 | [5] -0.057 | [6] 0.002 | [7] -0.011 | [8] -0.019 | [9] 0 | [10] -0.038 | [11] 0.031 | [12] -0.049 | [13] 0.014 | [14] -0.014 | [15] 0.015 | [16] 0.02 | [17] -0.018 | [18] -0.219 | [19] 0.071 | [20] -0.006

CXorf38 (UniProt Q8TB03)
Sequence of UniProt Q8TB03 (Q8TB03 whole entry, looked up): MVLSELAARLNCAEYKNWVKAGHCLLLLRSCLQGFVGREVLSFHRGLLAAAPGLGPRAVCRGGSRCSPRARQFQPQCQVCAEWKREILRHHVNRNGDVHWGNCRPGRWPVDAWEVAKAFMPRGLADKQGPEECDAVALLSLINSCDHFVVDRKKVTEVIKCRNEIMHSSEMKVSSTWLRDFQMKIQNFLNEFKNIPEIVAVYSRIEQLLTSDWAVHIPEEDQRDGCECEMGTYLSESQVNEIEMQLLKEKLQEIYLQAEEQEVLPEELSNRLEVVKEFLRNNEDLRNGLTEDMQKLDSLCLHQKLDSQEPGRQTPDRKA
inactive: [1] 0.068 | [2] 0.067 | [3] -0.003 | [4] 0.01 | [5] 0.042 | [6] 0.013 | [7] 0.012 | [8] -0.058 | [9] -0.031 | [10] 0.026 | [11] 0.054 | [12] 0.015 | [13] -0.008 | [14] -0.007 | [15] 0.062 | [16] -0.095 | [17] 0.016 | [18] -0.002 | [19] -0.015 | [20] 0.025

DIAPH1 (UniProt O60610)
inactive: [1] -0.004 | [2] -0.006 | [3] 0.002 | [4] 0.007 | [5] -0.002 | [6] -0.001 | [7] -0.006 | [8] -0.01 | [9] -0.001 | [10] -0.007 | [11] -0.028 | [12] -0.004 | [13] -0.006 | [14] 0.005 | [15] -0.01 | [16] -0.009 | [17] 0.003 | [18] -0.004 | [19] 0.001 | [20] 0.004

COPZ1 isoform 4 (UniProt P61923)
Sequence of UniProt P61923 (P61923 whole entry, looked up): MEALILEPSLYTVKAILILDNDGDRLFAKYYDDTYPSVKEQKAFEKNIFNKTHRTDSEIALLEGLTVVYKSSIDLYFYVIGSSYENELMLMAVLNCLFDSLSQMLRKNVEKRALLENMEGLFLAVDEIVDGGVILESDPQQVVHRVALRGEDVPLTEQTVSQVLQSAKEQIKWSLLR
inactive: [1] -0.029 | [2] 0.065 | [3] -0.05 | [4] -0.036 | [5] -0.142 | [6] -0.006 | [7] 0 | [8] -0.08 | [9] -0.028 | [10] -0.015 | [11] 0.123 | [12] 0.007 | [13] 0 | [14] 0.013 | [15] 0.02 | [16] -0.054 | [17] 0.037 | [18] 0.03 | [19] -0.012 | [20] 0.117

CNOT2 (UniProt Q9NZN8)
inactive: [1] 0.016 | [2] 0.013 | [3] 0.021 | [4] 0.015 | [5] -0.016 | [6] -0.011 | [7] 0.014 | [8] 0.004 | [9] 0.012 | [10] 0.007 | [11] 0.022 | [12] 0.037 | [13] 0.016 | [14] -0.013 | [15] -0.001 | [16] -0.01 | [17] 0.03 | [18] 0.006 | [19] -0.007 | [20] 0.011

CMTM3 (UniProt Q96MX0)
Sequence of UniProt Q96MX0 (Q96MX0 whole entry, looked up): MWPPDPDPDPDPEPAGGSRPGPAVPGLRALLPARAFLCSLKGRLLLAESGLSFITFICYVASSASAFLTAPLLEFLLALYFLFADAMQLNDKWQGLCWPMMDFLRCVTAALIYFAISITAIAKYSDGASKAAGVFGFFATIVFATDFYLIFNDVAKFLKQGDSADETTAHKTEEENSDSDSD
inactive: [1] 0.002 | [2] -0.112 | [3] 0.053 | [4] -0.084 | [5] -0.009 | [6] -0.011 | [7] -0.019 | [8] -0.083 | [9] -0.089 | [10] -0.012 | [11] -0.036 | [12] 0.036 | [13] 0.093 | [14] 0.104 | [15] -0.022 | [16] 0.052 | [17] -0.06 | [18] 0.06 | [19] -0.039 | [20] -0.016

COL6A5 (UniProt A8TX70)
Sequence of UniProt A8TX70 (A8TX70 whole entry, looked up): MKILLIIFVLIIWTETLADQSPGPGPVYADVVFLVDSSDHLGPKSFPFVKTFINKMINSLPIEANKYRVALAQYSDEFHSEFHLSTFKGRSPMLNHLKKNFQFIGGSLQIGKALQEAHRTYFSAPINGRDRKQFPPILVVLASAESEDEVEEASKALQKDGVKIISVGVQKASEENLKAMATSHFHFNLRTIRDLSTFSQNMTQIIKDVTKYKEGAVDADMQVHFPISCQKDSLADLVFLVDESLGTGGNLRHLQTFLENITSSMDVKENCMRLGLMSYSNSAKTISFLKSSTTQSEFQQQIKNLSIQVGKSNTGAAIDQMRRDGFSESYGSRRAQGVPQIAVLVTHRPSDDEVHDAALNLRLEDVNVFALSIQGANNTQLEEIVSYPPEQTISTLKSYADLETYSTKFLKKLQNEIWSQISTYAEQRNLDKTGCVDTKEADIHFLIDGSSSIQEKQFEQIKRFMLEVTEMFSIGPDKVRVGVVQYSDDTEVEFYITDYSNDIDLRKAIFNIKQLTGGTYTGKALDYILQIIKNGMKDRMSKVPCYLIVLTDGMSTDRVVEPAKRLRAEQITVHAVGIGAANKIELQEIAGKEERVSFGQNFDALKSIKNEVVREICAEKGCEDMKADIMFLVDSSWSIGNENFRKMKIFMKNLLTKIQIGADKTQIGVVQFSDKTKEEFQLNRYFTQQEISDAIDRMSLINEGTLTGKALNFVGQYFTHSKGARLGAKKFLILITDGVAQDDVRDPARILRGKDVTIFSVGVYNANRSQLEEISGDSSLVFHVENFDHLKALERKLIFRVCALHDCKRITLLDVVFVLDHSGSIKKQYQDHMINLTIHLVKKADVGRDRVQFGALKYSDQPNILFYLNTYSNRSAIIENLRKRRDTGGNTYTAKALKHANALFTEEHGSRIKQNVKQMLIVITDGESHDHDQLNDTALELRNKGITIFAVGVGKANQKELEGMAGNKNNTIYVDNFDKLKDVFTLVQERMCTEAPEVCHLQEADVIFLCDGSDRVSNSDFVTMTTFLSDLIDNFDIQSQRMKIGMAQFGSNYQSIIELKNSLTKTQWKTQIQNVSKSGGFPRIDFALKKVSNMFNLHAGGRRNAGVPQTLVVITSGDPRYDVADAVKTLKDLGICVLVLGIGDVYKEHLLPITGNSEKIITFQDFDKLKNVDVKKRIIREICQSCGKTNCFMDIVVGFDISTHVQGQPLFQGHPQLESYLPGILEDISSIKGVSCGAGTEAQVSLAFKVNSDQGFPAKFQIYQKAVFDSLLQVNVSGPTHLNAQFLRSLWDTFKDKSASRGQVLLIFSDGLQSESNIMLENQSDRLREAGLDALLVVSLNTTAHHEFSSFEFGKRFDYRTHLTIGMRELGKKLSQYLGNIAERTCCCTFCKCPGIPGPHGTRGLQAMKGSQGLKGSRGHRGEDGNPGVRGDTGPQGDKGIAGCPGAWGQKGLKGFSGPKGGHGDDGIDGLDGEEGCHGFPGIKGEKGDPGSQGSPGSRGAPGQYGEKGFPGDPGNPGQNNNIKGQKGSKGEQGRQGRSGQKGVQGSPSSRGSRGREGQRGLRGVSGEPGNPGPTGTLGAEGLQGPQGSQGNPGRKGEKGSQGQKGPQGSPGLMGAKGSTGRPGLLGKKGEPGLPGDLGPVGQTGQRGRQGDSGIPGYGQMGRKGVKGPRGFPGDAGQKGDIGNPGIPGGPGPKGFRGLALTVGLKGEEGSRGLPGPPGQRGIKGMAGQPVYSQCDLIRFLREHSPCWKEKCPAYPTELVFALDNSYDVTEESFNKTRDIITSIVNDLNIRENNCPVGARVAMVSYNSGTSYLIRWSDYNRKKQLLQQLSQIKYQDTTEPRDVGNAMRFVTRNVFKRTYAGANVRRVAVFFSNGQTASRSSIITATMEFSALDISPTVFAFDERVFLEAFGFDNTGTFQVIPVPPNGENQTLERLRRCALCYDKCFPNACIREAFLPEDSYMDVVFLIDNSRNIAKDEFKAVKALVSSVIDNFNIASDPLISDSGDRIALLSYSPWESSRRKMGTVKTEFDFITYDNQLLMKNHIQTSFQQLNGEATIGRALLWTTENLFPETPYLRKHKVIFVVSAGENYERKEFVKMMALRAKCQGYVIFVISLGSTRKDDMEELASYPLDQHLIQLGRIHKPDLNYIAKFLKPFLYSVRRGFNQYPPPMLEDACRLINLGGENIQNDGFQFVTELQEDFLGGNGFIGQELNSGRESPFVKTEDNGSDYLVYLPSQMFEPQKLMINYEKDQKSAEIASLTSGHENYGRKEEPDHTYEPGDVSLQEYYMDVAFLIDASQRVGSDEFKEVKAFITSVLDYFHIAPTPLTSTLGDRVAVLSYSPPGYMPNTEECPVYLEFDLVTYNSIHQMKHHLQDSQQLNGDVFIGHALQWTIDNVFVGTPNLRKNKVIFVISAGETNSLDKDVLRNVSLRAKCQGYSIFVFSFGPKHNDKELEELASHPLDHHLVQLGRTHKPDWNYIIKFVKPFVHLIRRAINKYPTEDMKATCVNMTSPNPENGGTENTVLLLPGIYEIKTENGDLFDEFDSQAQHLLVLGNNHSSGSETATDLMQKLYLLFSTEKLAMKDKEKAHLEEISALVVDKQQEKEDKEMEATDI
inactive: [1] 0.064 | [2] 0.161 | [3] 0.02 | [4] -0.062 | [5] -0.167 | [6] 0.027 | [7] 0.014 | [8] 0.014 | [9] -0.052 | [10] 0.046 | [11] 0.046 | [12] -0.023 | [13] -0.083 | [14] -0.141 | [15] 0.018 | [16] 0.063 | [17] -0.038 | [18] 0.108 | [19] -0.011 | [20] -0.053

CORO1A (UniProt P31146)
inactive: [1] 0.077 | [2] 0.086 | [3] -0.032 | [4] 0.036 | [5] -0.022 | [6] 0.005 | [7] 0.009 | [8] 0.155 | [9] -0.031 | [10] 0.021 | [11] 0.028 | [12] -0.031 | [13] -0.015 | [14] -0.021 | [15] 0.055 | [16] 0.018 | [17] -0.107 | [18] 0.025 | [19] -0.036 | [20] 0.012

DLGAP5 (UniProt Q15398)
Sequence of UniProt Q15398 (Q15398 whole entry, looked up): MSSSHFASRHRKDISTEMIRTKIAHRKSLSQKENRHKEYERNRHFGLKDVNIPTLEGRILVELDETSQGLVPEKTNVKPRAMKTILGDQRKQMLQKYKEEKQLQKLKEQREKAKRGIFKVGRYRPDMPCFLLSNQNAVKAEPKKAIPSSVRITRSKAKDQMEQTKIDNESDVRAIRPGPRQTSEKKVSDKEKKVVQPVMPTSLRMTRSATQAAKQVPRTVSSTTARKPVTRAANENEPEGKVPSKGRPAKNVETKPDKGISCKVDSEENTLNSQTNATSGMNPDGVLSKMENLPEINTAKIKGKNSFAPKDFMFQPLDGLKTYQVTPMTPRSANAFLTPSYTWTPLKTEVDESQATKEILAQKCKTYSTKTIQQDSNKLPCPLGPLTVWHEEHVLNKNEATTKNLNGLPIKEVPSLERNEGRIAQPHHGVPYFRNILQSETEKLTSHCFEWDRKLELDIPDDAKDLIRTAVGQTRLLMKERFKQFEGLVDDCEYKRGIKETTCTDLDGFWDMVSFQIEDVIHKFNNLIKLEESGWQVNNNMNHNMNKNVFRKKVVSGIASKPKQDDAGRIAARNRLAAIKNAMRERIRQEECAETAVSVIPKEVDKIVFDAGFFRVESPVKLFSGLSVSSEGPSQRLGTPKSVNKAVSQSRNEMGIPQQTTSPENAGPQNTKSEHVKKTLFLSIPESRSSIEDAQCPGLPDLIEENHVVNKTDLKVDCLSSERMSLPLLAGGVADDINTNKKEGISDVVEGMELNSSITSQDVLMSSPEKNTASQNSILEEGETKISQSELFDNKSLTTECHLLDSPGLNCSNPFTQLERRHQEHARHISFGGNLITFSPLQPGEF
inactive: [1] -0.015 | [2] 0.023 | [3] -0.006 | [4] -0.024 | [5] -0.02 | [6] 0.026 | [7] -0.021 | [8] -0.013 | [9] -0.013 | [10] -0.009 | [11] 0.004 | [12] 0.02 | [13] -0.018 | [14] 0.005 | [15] -0.036 | [16] -0.009 | [17] -0.007 | [18] -0.012 | [19] 0.016 | [20] -0.003

CTNND1 isoform 3 (UniProt O60716)
inactive: [1] -0.002 | [2] -0.039 | [3] -0.024 | [4] -0.045 | [5] 0.003 | [6] 0.087 | [7] -0.093 | [8] 0.009 | [9] 0.022 | [10] 0.004 | [11] 0.01 | [12] 0.001 | [13] -0.058 | [14] -0.028 | [15] 0 | [16] 0.006 | [17] -0.036 | [18] -0.016 | [19] 0.032 | [20] -0.025
